Measured values from ChEMBL document CHEMBL1157539, “Thousands of chemical starting points for antimalarial lead identification” (Nature, 2010).

These compounds were tested on Plasmodium falciparum (assay: GSK_TCMDC: Inhibition of Plasmodium falciparum 3D7 in whole red blood cells, using parasite LDH activity as an index of growth. Test compounds present at 2uM).
Type: functional

Structure (SMILES)	Inhibition
Cc1[nH]c(C)c(C(F)(F)F)c(=O)c1-c1ccc(Oc2ccc(OC(F)(F)F)cc2)cc1	97%
COc1ccc(NC(=O)/C=C/c2ccccc2Cl)cc1OCCN1CCC(N2CCN(C)CC2)CC1	100%
O=C(Nc1cccc(Oc2ccccc2)c1)N[C@H]1CCN(Cc2ccc(OCCCN3CCCCC3)cc2)C1	100%
COCCCNC(=O)C1CCN(C(c2ccc(Cl)cc2)c2ccc(Cl)cc2)CC1	91%
CC(=O)c1ccc2c(c1)C(NC(=O)c1cccc(Cl)c1Cl)C(CO)C(C)(C)O2 (centres undefined)	99%
O=C(O)C(F)(F)F.O=[N+]([O-])c1cccc(CNC2CCN(Cc3ccc(-c4ccccc4)cc3)CC2)c1	100%
COc1ccc2c(NN=Cc3ccc(F)cc3)ccnc2c1	100%
CN1CCN(c2cc3c(cc2Br)CCN3C(=O)Nc2ccc(-c3cnc4ccccc4c3)cc2)CC1	99%
N#Cc1ccc(N2CCN(C(=O)c3cccc(-c4noc(C(F)(F)F)n4)c3)CC2)nc1	84%
Cl.Cn1c(=O)n(C)c2cc(CNCCNc3ccnc4cc(Cl)ccc34)ccc21	100%
CCCCNc1nc(NCCCC)c2c(C)c(Cc3ccccc3)c(NCCCC)nc2n1.Cl	95%
COCCNCc1ncsc1-c1ccc2c(Nc3cc(O)c(Cl)cc3F)ccnc2c1	100%
CC(Cc1ccc(C(=O)N2CCN(C(=O)c3ccc(CC(C)NCCc4cccc(Cl)c4)cc3)CC2)cc1)NCCc1cccc(Cl)c1 (centres undefined)	100%
COc1ccc2nc(-c3ccc(C(=O)NCCCN4CCN(c5cc(Cl)ccc5OC)CC4)cc3)[nH]c2c1	97%
CN1CCN(Cc2ccc(-c3cccc(-c4nc5ccccc5[nH]4)c3)cc2)CC1.O=C(O)C(F)(F)F	93%
O=C(Nc1ccc2c(c1)CCC2)c1cccc(CN2CCCN(Cc3cccc(O)c3)CC2)c1.O=C(O)C(F)(F)F	91%
N#Cc1ccccc1S(=O)(=O)N1CCCC(CNC(=O)[C@H](CC2CCCCC2)NC(=O)c2cc3ccccc3s2)C1 (some centres undefined)	97%
Cc1ccccc1OCC(=O)Nc1ccc(-c2nc3cc4ccccc4cc3[nH]2)cc1	100%
Cc1cccc(CNc2nc(C)cc(N[C@@H](Cc3ccccc3)C(=O)NCCOc3ccccc3)n2)c1.O=C(O)C(F)(F)F	93%
Cc1ccc2oc3cc(-c4nnn[nH]4)ccc3c(=O)c2c1	97%

Structure (SMILES)	Inhibition
O=c1ccccn1CCCC1CCCCN1 (centres undefined)	96%
CC1(C)C2C=C(CN3CCC(NC(=O)Nc4ccc(Cl)c(Cl)c4)CC3)C1CC2 (centres undefined)	100%
CCNc1cc(C(=O)N[C@@H](Cc2ccccc2)[C@H](O)CNC(C)CCCC(C)C)cc(N2CCCS2(=O)=O)c1.O=CO (some centres undefined)	99%
CC(=O)Nc1ccc(C(=O)NC2CCN(c3ccnc4cc(Cl)ccc34)CC2)cc1.O=C(O)C(F)(F)F	100%
C=CCn1c(SCC(=O)Nc2cc(Cl)ccc2Cl)nc2sc(C)cc2c1=O	97%
O=c1cc(NCCCNCc2cc(Cl)cc(Cl)c2OCc2ccccc2)[nH]c2ccccc12	91%
COc1cc2nc(C)nc(Nc3ccc(Cc4ccccc4)cc3)c2cc1OC.Cl	100%
Cl.NC(=O)c1cccc(Nc2nccc(Nc3ccc(Oc4ccc5ccccc5c4)cc3)n2)c1	96%
O=C(NCCCCN1CCCC2c3ccc(O)cc3CCC21)c1ccc(-c2ccccc2)cc1 (centres undefined)	96%
CCCCCCN1CCN(Cc2cccc(NC(=O)c3cc4ccccc4s3)c2)CC1.O=C(O)C(F)(F)F	93%
Cc1ccc2c(=NN=Cc3ccc(N(C)C)cc3)cc(C)[nH]c2c1	99%
O=C(O)c1cc(C(F)(F)F)co1	96%
O=C(NC1CCN(CCC[C@]2(c3ccc(Cl)c(Cl)c3)CCCN(C(=O)c3ccccc3)C2)CC1)c1ccc(F)cc1	90%
C=Cc1sc(CNCCCNc2cc(=O)c3ccccc3[nH]2)c(C)c1Br	94%
COc1cc(NC(=O)c2cc([N+](=O)[O-])ccc2NC(=O)CNC2CCCCC2C)cc(OC)c1 (centres undefined)	87%
Cn1c(Cc2ccccc2)nnc1Sc1ccc(C#N)c([N+](=O)[O-])c1	93%
CC(C)c1ccc2oc(-c3ccc(NC(=O)c4ccc([N+](=O)[O-])o4)cc3)nc2c1	100%
O=C(Cc1cccc(Cl)c1)Nc1cccc(-c2c[nH]c3nc(Nc4ccccc4)ncc23)c1.O=C(O)C(F)(F)F	99%
Cc1cc(NC(=O)c2ccco2)ccc1OC1CCN(Cc2ccc(C#N)cc2)CC1.O=C(O)C(F)(F)F	92%
